According to PubChem BioAssay (EPA / NIEHS):
Records with an inconclusive call do not appear. Active and inactive are the calls of the source. Rule for the calls, unless noted: active = hit-call score of the fitted dose curve at least 0.9, where 1 is the maximum; inconclusive = response in the unintended direction; inactive = score below 0.9.

Legend:
[1] = STM_H9_OrnithineISnorm_perc: Stemina devTOX quickPredict H9 human embryonic stem cell (hESC)-based Assay for Ornithine (ORN) Metabolite Biomarker, Normalized (AID 2283712; active = hit-call score of the fitted dose curve at least 0.9, where 1 is the maximum; inactive = score below 0.9;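 note: ornithine released into spent medium during last day measured by mass spectrometry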)
Procedure, shortened: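 Cells: undifferentiated H9 hESC. Dosing: 72 h, media replaced every 24 h. Sample: final 24-h conditioned media, 40% acetonitrile. Read: UPLC-HRMS ornithine area vs 13C standard, % DMSO control.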

[2] = STM_H9_CystineISnorm_perc: Stemina devTOX quickPredict H9 human embryonic stem cell (hESC)-based Assay for Cystine (CYSS) Metabolite Biomarker, Normalized (AID 2283713; active = hit-call score of the fitted dose curve at least 0.9, where 1 is the maximum; inactive = score below 0.9)
Procedure, shortened: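 Secreted cystine was measured by UPLC-HRMS in H9 hESC medium after 72h compound exposure with 24-hourly replenishment. Values are standard-normalized areas relative to 0.1% DMSO.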

[3] = STM_H9_NormalizedViability: Cytotoxicity Assessment at 120 hours in the Stemina devTOX quickPredict H9 human embryonic stem cell (hESC)-based Assay (AID 2283784)
Procedure, shortened: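 Chemicals are tested blinded on H9 human embryonic stem cells in the pluripotent state, with medium exchanged daily. After background correction, fluorescence from CellTiter-Fluor is scaled against 0.1% DMSO wells, and decreases are scored.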

[4] = CCTE_Shafer_MEA_dev_LDH: CCTE's Lactate Dehydrogenase Assay for Cytotoxicity in the Neural Network Formation Assay, Shafer Lab (AID 2284068);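 note: exposure for twelve days from plating with re-dosing on DIV 5 and 9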
Procedure, shortened: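 Primary rat cortical neurons were cultured on PEI-coated MEA plates and exposed from plating through day 12, with compound renewed at medium changes on DIV 5 and 9. LDH activity was read spectrophotometrically; loss of signal versus DMSO indicates reduced viability.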

[5] = molecular target: human Purinergic Receptor P2Y, P2RY1 (gene 5028) (UniProt P47900); assay: NVS_GPCR_hPY2: NovaScreen (NVS) G Protein-Coupled Receptor Assay for human Purinergic Receptor P2Y (AID 2283281)
Sequence of human Purinergic Receptor P2Y, P2RY1 (gene 5028) (P47900 whole entry, looked up): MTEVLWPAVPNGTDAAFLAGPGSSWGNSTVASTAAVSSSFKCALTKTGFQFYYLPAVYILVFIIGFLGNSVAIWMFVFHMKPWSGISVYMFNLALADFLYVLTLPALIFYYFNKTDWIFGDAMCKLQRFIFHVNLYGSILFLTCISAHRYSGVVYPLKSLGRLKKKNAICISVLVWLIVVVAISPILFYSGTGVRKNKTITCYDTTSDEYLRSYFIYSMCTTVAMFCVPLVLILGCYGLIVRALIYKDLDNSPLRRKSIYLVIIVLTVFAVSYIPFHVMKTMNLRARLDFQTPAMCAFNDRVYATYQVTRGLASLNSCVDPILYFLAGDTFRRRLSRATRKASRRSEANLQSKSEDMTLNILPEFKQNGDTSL
Procedure, shortened: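 Cell-free radioligand binding using U937-derived protein, 1 h after dosing, filter-based scintillation counting. Screened in duplicate at 25 uM; actives rerun as concentration-response up to 50 uM; loss of signal versus DMSO.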

[6] = molecular target: Serine/threonine-protein phosphatase PP1-alpha catalytic subunit (Homo sapiens) (UniProt P62136); assay: NVS_ENZ_hPPP1CA: NovaScreen (NVS) Enzymatic Assay for human Protein Phosphatase 1 Aatalytic subunit Alpha (PPP1CA) (AID 2283200)
Sequence of Serine/threonine-protein phosphatase PP1-alpha catalytic subunit (Homo sapiens) (P62136 whole entry, looked up): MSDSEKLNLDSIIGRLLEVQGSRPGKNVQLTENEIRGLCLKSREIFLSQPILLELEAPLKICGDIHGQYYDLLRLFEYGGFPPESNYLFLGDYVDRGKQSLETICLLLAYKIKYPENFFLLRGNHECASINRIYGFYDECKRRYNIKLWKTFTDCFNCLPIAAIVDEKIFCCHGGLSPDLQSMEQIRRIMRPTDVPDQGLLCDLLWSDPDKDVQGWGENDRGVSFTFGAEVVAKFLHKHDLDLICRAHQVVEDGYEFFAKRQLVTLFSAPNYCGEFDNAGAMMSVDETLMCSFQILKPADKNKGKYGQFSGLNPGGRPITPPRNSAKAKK
Procedure, shortened: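 Recombinant enzyme activity read by fluorescence with electrophoretic mobility shift separating substrate from product, 1.33 h after dosing; loss of signal vs DMSO baseline. Primary screen in duplicate at 25 uM; actives retested in concentration-response up to 50 uM.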

[7] = molecular target: human Protein Tyrosine Phosphatase Non-receptor Type 4 (PTPN4), PTPN4 (gene 5775) (UniProt P29074); assay: NVS_ENZ_hPTPN4: NovaScreen (NVS) Enzymatic Assay for human Protein Tyrosine Phosphatase Non-receptor Type 4 (PTPN4) (AID 2283208)
Sequence of human Protein Tyrosine Phosphatase Non-receptor Type 4 (PTPN4), PTPN4 (gene 5775) (P29074 whole entry, looked up): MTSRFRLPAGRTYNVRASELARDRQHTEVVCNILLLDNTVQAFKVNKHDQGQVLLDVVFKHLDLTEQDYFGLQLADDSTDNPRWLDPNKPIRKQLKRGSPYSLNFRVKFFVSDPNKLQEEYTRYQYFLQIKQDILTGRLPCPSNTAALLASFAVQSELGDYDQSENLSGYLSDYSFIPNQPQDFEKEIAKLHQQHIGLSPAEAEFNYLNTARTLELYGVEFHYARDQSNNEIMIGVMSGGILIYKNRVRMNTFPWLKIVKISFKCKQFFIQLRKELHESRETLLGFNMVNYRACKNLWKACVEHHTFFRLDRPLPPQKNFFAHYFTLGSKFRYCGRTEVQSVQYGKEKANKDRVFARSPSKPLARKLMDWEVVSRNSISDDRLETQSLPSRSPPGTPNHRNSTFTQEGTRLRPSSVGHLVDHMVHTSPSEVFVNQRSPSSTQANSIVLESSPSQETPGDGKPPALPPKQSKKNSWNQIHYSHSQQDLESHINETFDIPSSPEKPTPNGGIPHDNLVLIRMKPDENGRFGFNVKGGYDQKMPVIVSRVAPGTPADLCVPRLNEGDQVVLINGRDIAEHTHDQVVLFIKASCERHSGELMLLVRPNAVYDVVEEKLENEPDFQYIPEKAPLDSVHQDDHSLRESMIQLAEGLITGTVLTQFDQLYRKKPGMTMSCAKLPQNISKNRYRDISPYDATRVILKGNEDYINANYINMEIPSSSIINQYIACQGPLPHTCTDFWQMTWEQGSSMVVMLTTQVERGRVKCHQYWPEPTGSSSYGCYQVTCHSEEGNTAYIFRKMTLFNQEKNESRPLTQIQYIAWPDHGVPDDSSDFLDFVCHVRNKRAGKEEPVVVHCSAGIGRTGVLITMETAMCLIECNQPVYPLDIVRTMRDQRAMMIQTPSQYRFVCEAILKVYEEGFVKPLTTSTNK
Procedure, shortened: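 Cell-free assay of PTPN4 expressed in Sf9 cells, using a fluorescent substrate with product separated by mobility shift; read 1.33 h after dosing. Single-point screen at 25 uM, then concentration-response up to 50 uM. Loss of signal relative to DMSO.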

[8] = Tanguay_ZF_120hpf_PIG_legacy: (Legacy) Oregon State University Tanguay Lab 120 Hour Post-fertilization zebrafish Assay for Pigmentation Malformation (AID 2283650)
Procedure, shortened: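 Tropical 5D wild-type zebrafish embryos, dechorionated with pronase at 4 hpf, were exposed singly from 6 hpf to 120 hpf statically at 28C in sealed, dark plates with 0.64% DMSO; pigmentation scored present/absent by brightfield microscopy, fitted against DMSO.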

[9] = CCTE_Padilla_ZF_144hpf_TERATOSCORE: (Legacy) CCTE's 144 Hour Post-fertilization zebrafish Assay Teratoscore, Padilla Lab (AID 2283679; active = hit-call score of the fitted dose curve at least 0.9, where 1 is the maximum; inactive = score below 0.9;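 note: zebrafish embryos with chorions exposed by immersion from 6-8 hpf to 5 dpf with daily renewal; teratogenicity score from eye scoring of death hatching and malformations at 144 hpf; higher score means more developmental defects relative to DMSO baseline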)
Procedure, shortened: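 Larvae scored by eye at 144 hpf for death, hatching and malformations after a day in clean Hanks'. Before that, daily-renewed exposure at 80 uM (0.4% DMSO, 26C) from roughly 6-8 hpf through 5 dpf, 4 embryos per chemical.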

[10] = read-out: Fatty Acid-Binding Protein 1 (FABP1), FABP1 (gene 2168); assay: LTEA_HepaRG_FABP1: Life Technologies and Expression Analysis (LTEA) Assay for Fatty Acid-Binding Protein 1 (FABP1) using HepaRG (AID 2283494; active = hit-call score of the fitted dose curve at least 0.9, where 1 is the maximum; inactive = score below 0.9); conditions: mRNA level, 48 h; actives raise or lower the signal
Procedure, shortened: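 Differentiated human HepaRG cells were exposed in duplicate for 48 h in serum-free induction medium to 8-point half-log concentration series topping at 100 uM in 0.5% DMSO. FABP1 mRNA measured by TaqMan qRT-PCR, normalized to ACTB/GAPDH/POLR2A; bidirectional fit versus DMSO.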

[11] = read-out: Hypoxia-inducible factor 1-alpha (Homo sapiens) (UniProt Q16665); assay: LTEA_HepaRG_HIF1A: Life Technologies and Expression Analysis (LTEA) Assay for Hypoxia-inducible factor 1 (HIF1A) Trancription factor using HepaRG (AID 2283503; active = hit-call score of the fitted dose curve at least 0.9, where 1 is the maximum; inactive = score below 0.9); conditions: mRNA level, 48 h; actives raise or lower the signal
Procedure, shortened: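 HepaRG, 48 h exposure, 8-pt half-log series from 100 uM, 0.5% DMSO vehicle, duplicates. Readout: HIF1A transcript by qRT-PCR (Fluidigm array), housekeeping-normalised. Bidirectional curve fit vs DMSO baseline.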

[12] = system: zebrafish Estrogen Receptor (ESR2B), gene 317733; assay: ATG_zfER2b_XSP1: Attagene TRANS-FACTORIAL Multi-Species (XSP1) HepG2 Assay for zebrafish Estrogen Receptor (ESR2B) (AID 2283773)
Procedure, shortened: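 HepG2 cells transiently transfected with multiple GAL4-UAS reporter units expressing chimeric zebrafish ER2b-Gal4; 24 h chemical exposure with 3 nM 6-alpha-fluorotestosterone present. Reporter mRNA measured by RT-PCR and capillary electrophoresis; gain of signal fitted versus DMSO.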

[13] = ATG_XTT_Cytotoxicity_XSP1: Cytotoxicity Assessment in the Attagene TRANS-FACTORIAL Multi-Species (XSP1) HepG2 Assay (AID 2283810)
Procedure, shortened: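 XTT viability readout taken at 24 hours post-dosing in HepG2 liver cells co-treated with 3 nM 6-alpha-fluorotestosterone. Signal loss relative to DMSO controls reflects cytotoxicity.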

[14] = ATG_M_06_XSP2: Attagene TRANS-FACTORIAL Multi-Species (XSP2) HepG2 Assay for M06 Transcription Factor (Internal Marker) (AID 2283811);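 note: internal background marker reporter mRNA measured by RT-PCR and capillary electrophoresis; hits are increases in signal above the DMSO baseline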
Procedure, shortened: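 HepG2 cells transiently transfected with GAL4-UAS multi-reporter constructs, dosed 24 h with 3 nM 6-alpha-fluorotestosterone plus 1.5 nM norgestrel present to stimulate androgen receptor. Reporter mRNA quantified by RT-PCR, 6-FAM labelling, HpaI digestion and capillary electrophoresis; gain-of-signal fitted versus DMSO baseline.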

[15] = molecular target: Peroxisome proliferator-activated receptor gamma (Homo sapiens) (UniProt P37231); assay: ATG_hPPARg_XSP2: Attagene TRANS-FACTORIAL Multi-Species (XSP2) HepG2 Assay for human Peroxisome Proliferator-activated Receptor gamma (PPARg) (AID 2283829);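 note: actives raise reporter mRNA above DMSO so AC50 reflects PPARg activation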
Sequence of Peroxisome proliferator-activated receptor gamma (Homo sapiens) (P37231 whole entry, looked up, the tested form may be a part): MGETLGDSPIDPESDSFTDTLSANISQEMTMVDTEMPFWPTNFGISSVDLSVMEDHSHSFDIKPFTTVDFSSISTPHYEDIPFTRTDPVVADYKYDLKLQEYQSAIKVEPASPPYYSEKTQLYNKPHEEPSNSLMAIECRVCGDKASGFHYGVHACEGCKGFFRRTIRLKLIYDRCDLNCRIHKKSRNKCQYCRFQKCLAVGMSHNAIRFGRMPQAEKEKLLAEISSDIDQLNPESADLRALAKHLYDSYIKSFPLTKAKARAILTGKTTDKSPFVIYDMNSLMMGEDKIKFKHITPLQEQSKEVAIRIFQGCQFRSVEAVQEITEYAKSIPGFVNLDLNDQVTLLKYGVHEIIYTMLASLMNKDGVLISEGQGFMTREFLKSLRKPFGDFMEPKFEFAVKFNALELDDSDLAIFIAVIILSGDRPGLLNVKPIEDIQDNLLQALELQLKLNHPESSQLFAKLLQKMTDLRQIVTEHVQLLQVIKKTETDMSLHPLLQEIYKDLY
Procedure, shortened: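 Multiplexed transactivation in transfected HepG2 liver cells. Gal4-chimeric receptor activity reported as induced reporter transcript after 24 h.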

[16] = molecular target: mouse Peroxisome Proliferator-activated Receptor gamma (PPARg), Pparg (gene 19016) (UniProt P37238); assay: ATG_mPPARg_XSP2: Attagene TRANS-FACTORIAL Multi-Species (XSP2) HepG2 Assay for mouse Peroxisome Proliferator-activated Receptor gamma (PPARg) (AID 2283830);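 note: hits are gains in reporter mRNA above DMSO so AC50 marks activation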
Sequence of mouse Peroxisome Proliferator-activated Receptor gamma (PPARg), Pparg (gene 19016) (P37238 whole entry, looked up, the tested form may be a part): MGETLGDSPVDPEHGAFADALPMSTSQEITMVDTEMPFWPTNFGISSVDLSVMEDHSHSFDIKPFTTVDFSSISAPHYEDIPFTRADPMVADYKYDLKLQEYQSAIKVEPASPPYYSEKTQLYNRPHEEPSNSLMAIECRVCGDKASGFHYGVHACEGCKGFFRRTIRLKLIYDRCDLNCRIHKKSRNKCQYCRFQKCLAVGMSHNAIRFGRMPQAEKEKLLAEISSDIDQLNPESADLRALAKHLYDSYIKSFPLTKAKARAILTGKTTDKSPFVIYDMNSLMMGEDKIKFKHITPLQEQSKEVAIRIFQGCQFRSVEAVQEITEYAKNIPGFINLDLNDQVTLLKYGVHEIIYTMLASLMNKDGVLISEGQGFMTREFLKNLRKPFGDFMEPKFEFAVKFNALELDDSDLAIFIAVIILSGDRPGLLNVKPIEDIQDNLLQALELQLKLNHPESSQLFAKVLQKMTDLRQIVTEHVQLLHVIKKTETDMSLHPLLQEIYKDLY
Procedure, shortened: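 HepG2 cells transiently transfected with GAL4-UAS reporter units for chimeric NR-Gal4 proteins including mouse PPARg, exposed 24 h; medium contained 3 nM 6-alpha-fluorotestosterone and 1.5 nM norgestrel. Reporter mRNA quantified by RT-PCR, HpaI digestion and capillary electrophoresis, vs DMSO.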

[17] = system: zebrafish Peroxisome Proliferator-activated Receptor gamma (PPARg), gene 557037; assay: ATG_zfPPARg_XSP2: Attagene TRANS-FACTORIAL Multi-Species (XSP2) HepG2 Assay for zebrafish Peroxisome Proliferator-activated Receptor gamma (PPARg) (AID 2283833);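 note: actives increase reporter signal over DMSO so AC50 reflects activation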
Procedure, shortened: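 Cell-based transactivation of a chimeric zebrafish PPARg-GAL4 receptor was assessed in transiently transfected HepG2 cells after 24 h of treatment. Reporter mRNA induction, detected fluorescently after RT-PCR, was analysed in the positive direction against DMSO.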

[18] = ATG_M_61_XSP2: Attagene TRANS-FACTORIAL Multi-Species (XSP2) HepG2 Assay for M61 Transcription Factor (Internal Marker) (AID 2283835; active = hit-call score of the fitted dose curve at least 0.9, where 1 is the maximum; inactive = score below 0.9;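 note: reporter mRNA of an internal background marker read by RT-PCR and capillary electrophoresis; active means a rise in signal above the DMSO baseline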)
Procedure, shortened: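 HepG2 cells transiently transfected with multiple GAL4-UAS reporter units; 3 nM 6-alpha-fluorotestosterone and 1.5 nM norgestrel present to stimulate androgen receptor. After 24 h compound exposure, reporter mRNA measured by RT-PCR and capillary electrophoresis fluorescence, gain-of-signal versus DMSO baseline.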

[19] = molecular target: human Neurokinin, NK2 Receptor, TACR2 (gene 6865) (UniProt P21452); assay: NVS_GPCR_hNK2: NovaScreen (NVS) G Protein-Coupled Receptor Assay for human Neurokinin, NK2 Receptor (AID 2283278);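 note: actives reduce bound radioligand signal relative to DMSO baseline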
Sequence of human Neurokinin, NK2 Receptor, TACR2 (gene 6865) (P21452 whole entry, looked up): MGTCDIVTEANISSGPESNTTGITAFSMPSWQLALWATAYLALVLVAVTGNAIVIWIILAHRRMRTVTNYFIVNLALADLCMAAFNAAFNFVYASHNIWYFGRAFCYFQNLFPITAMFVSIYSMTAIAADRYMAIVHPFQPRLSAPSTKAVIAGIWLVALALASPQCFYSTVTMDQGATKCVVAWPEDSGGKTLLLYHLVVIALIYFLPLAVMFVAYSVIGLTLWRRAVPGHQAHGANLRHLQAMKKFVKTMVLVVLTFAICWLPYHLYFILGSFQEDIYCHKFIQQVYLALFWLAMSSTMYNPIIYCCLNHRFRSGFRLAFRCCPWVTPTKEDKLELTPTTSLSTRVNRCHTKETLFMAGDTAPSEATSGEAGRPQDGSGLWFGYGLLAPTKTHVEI
Procedure, shortened: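 Cell-free radioligand binding using receptor protein extracted from CHO cells; readings taken 4 hours after chemical dosing by filter-based scintillation counting. Primary screen ran single concentration (25 uM) in duplicate; actives followed up in concentration series, loss-of-signal versus DMSO baseline.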

[20] = molecular target: human Opioid Receptor Mu (Opiate Mu), OPRM1 (gene 4988) (UniProt P35372); assay: NVS_GPCR_hOpiate_mu: NovaScreen (NVS) G Protein-Coupled Receptor Assay for human Opioid Receptor Mu (Opiate Mu) (AID 2283290);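 note: hits lower bound tracer signal versus DMSO meaning displacement of the ligand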
Sequence of human Opioid Receptor Mu (Opiate Mu), OPRM1 (gene 4988) (P35372 whole entry, looked up): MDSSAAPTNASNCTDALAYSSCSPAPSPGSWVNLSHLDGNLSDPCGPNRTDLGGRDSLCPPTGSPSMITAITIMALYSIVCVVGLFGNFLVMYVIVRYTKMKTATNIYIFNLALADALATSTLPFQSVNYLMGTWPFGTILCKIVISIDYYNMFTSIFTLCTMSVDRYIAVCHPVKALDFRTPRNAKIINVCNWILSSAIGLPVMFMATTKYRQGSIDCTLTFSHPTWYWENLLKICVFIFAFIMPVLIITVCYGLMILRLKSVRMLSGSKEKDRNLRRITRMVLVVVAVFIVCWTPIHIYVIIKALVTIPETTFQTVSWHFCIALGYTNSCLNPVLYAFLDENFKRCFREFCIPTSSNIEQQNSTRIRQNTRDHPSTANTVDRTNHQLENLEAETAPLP
Procedure, shortened: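 Primary screen in duplicate at 25 uM, with actives followed in concentration series. CHO-derived receptor membranes, cell-free; bound radioligand read by scintillation counting after filtration at 2.5 h, decrease scored against DMSO.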

Sequence of Hypoxia-inducible factor 1-alpha (Homo sapiens) (Q16665 whole entry, looked up): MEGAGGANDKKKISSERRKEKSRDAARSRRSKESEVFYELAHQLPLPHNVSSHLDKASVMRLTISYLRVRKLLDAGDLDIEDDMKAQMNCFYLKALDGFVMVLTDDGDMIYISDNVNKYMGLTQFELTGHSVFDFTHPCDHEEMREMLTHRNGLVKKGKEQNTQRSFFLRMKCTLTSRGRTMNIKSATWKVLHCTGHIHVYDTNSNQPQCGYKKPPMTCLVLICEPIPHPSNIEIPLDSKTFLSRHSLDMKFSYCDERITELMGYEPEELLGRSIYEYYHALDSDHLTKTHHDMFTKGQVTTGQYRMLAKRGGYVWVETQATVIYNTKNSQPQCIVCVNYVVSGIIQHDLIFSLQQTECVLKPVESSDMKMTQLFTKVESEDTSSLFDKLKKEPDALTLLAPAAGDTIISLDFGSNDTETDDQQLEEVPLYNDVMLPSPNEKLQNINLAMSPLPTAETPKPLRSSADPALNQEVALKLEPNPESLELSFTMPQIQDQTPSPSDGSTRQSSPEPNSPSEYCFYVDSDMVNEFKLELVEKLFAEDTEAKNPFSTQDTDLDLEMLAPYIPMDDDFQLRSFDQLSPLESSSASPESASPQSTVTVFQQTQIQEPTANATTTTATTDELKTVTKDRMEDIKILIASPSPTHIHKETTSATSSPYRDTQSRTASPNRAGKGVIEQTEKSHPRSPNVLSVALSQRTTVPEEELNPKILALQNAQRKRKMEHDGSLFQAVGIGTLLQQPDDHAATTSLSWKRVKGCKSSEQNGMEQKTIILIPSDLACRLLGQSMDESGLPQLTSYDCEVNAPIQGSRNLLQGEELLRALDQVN

Compound: Cc1ccc(OP(=O)(Oc2ccc(C)cc2)Oc2ccc(C)cc2)cc1 (tested in a mixture with another compound)
- outcome [1]: inactive
- AC50 [2]: 58.4 µM (active)
- outcome [3]: inactive
- outcome [4]: inactive

Compound: CCOC(=O)NC(=S)Nc1ccccc1NC(=S)NC(=O)OCC
- outcome [5]: inactive

Compound: O=C(CCl)c1ccccc1
- outcome [6]: inactive
- outcome [7]: inactive
- outcome [8]: inactive
- AC50 [9]: 4.85 µM (active)

Compound: N#CCCCCC#N
- outcome [10]: inactive
- outcome [11]: inactive

Compound: CC(C)(c1cc(Cl)c(O)c(Cl)c1)c1cc(Cl)c(O)c(Cl)c1
- AC50 [12]: 9.75 µM (active)
- outcome [13]: inactive
- outcome [14]: inactive
- AC50 [15]: 3.94 µM (active)
- AC50 [16]: 3.81 µM (active)
- outcome [17]: inactive
- outcome [18]: inactive

Compound: O=[N+]([O-])c1ccc(Cl)cc1
- outcome [10]: inactive
- outcome [11]: inactive

Compound: O=C1C=CC(=O)C=C1
- AC50 [19]: 0.927 µM (active)
- AC50 [20]: 9.86 µM (active)

Compound: CC(=O)c1cc2c(cc1C)C(C)(C)C(C)CC2(C)C (stereo unspecified)
- AC50 [12]: 25.5 µM (active)
- outcome [13]: inactive
- outcome [14]: inactive
- AC50 [15]: 41.9 µM (active)
- AC50 [16]: 49.4 µM (active)
- outcome [17]: inactive
- outcome [18]: inactive

Compound: O=C1C(Cl)=C(Cl)C(=O)C(Cl)=C1Cl
- AC50 [19]: 1.07 µM (active)
- AC50 [20]: 4.48 µM (active)
